Experimental data as given in PubChem BioAssay AID1611 (NINDS Approved Drug Screening Program, 2009).

Experiment: HSE-luciferase reporter activators – cell-based (AID 1611)
Settings: human cells, HSE-luciferase heat shock reporter; stronger effect = higher value

SMILES | fold change
CCN(CC)CCOC(=O)C(c1ccccc1)C1CCCCC1 (centres undefined) | 1.12
CC(C[N+](C)(C)C)OC(N)=O (centres undefined) | 0.9
CCn1cc(C(=O)O)c(=O)c2cc(F)c(N3CCNCC3)cc21 | 1.06
CN(C)C(=O)Oc1cccc([N+](C)(C)C)c1 | 1.23
CC1=CC(=O)c2ccccc2C1=O | 0.86
COc1cccc(OC)c1C(=O)N[C@@H]1C(=O)N2[C@@H]1SC(C)(C)[C@@H]2C(=O)O | 0.82
C=C(C)[C@H]1CC=C(C(=O)O)CC1 | 1.32
CCN(CC)CCNC(=O)c1cc(Br)c(N)cc1OC | 1.36
NC(N)=N/N=C\c1c(Cl)cccc1Cl | 0.39
NNCCc1ccccc1 | 0.93
COc1ccccc1OCC(O)CO (centres undefined) | 1
O=C(O)CCC(=O)c1ccc(-c2ccccc2)cc1 | 1.02
CC[C@@H](C(=O)C(C)[C@@H](O)[C@H](C)CCc1ccc(C)c(O)c1C(=O)O)C1OC(CC)(C2CC[C@](O)(CC)[C@H](C)O2)C[C@@H]1C (some centres undefined) | 1.12
COc1ccc(CN(CCN(C)C)c2ccccn2)cc1 | 1.01
CO/N=C(\C(=O)NC1C(=O)N2C(C(=O)O)=C(CSc3nc(=O)c(O)nn3C)CS[C@H]12)c1csc(N)n1 (some centres undefined) | 0.94
Nc1ncnc2c1ncn2[C@@H]1O[C@H](CO)[C@@H](O)[C@@H]1O | 1.52
CC/C(=C(\c1ccccc1)c1ccc(OCCN(C)C)cc1)c1ccccc1 | 0.77
Nc1nccs1 | 1.19
O=c1[nH]cc(F)c(=O)[nH]1 | 0.52
